# In PubChem BioAssay (NCI):
# The panel holds about 83,000 compounds, 20% with a hit somewhere; the sample as a whole holds those more often.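 Cells were grown in 96-well plates and exposed to the test compound at a single concentration for 48 hours; results are reported as percent growth, with values below 10 considered active.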 Values without a mark were called inactive. Active and inactive are the calls of the source.
# How the values were obtained:
# Assay in all cases: NCI-60 one-dose screen, 48 h (100 = growth as untreated, 0 = no growth, -100 = all killed)
# NCI-H522 lung = conditions: 10 µM unless noted
# A549/ATCC NSCLC = conditions: 10 µM unless noted
# HT29 colon = conditions: 10 µM unless noted
# SNB-19 CNS = conditions: 10 µM unless noted
# EKVX NSCLC = conditions: 10 µM unless noted
# UO-31 renal = conditions: 10 µM unless noted
# TK-10 renal = conditions: 10 µM unless noted
# ACHN renal = conditions: 10 µM unless noted
# CAKI-1 renal = conditions: 10 µM unless noted
# RPMI-8226 leukemia = conditions: 10 µM unless noted
# OVCAR-8 ovarian = conditions: 10 µM unless noted
# OVCAR-5 ovarian = conditions: 10 µM unless noted
# SK-OV-3 ovarian = conditions: 10 µM unless noted
# T-47D breast = conditions: 10 µM unless noted
# MDA-MB-435 melanoma = conditions: 10 µM unless noted
# SNB-75 CNS = conditions: 10 µM unless noted
# MOLT-4 leukemia = conditions: 10 µM
# COLO 205 colon = conditions: 10 µM
SMILES,growth (NCI-H522 lung),growth (A549/ATCC NSCLC),growth (HT29 colon),growth (SNB-19 CNS),growth (EKVX NSCLC),growth (UO-31 renal),growth (TK-10 renal),growth (ACHN renal),growth (CAKI-1 renal),growth (RPMI-8226 leukemia),growth (OVCAR-8 ovarian),growth (OVCAR-5 ovarian),growth (SK-OV-3 ovarian),growth (T-47D breast),growth (MDA-MB-435 melanoma),growth (SNB-75 CNS),growth (MOLT-4 leukemia),growth (COLO 205 colon)
C[C@]12CCC(=O)CC1CC[C@@H]1C2CC[C@@]2(C)C1CC[C@@H]2OC(=O)CC[Se][Se]CCC(=O)O[C@H]1CCC2[C@@H]3CCC4CC(=O)CC[C@]4(C)C3CC[C@@]21C (stereo not given in full),88.3%,101%,83.1%,76.7%,31.9%,90.5%,77.4%,100%,84.6%,93.6%,94.2%,102%,160%,86.5%,88.5%,–,–,–
Cc1ccc(C[As+](c2ccccc2)(c2ccccc2)c2ccccc2)cc1,-22% (active),7.2% (active),-3.93% (active),17.2%,–,69%,16.9%,–,60.1%,-8.65% (active),–,31.8%,-4.76% (active),-3.86% (active),–,15.1%,14%,–
O=C(NCCNC(=O)c1ccc([As](O)O)cc1)c1ccc([As](O)O)cc1,103%,–,112%,–,103%,96.8%,111%,106%,–,114%,103%,114%,104%,100%,–,87.5%,109%,100%
CC(C)[C@]12O[C@H]1[C@@H]1O[C@]13[C@]1(O[C@H]1C[C@H]1C4=C(CC[C@@]13C)C(=O)OC4)[C@@H]2OC(=O)OC(C)(C)C,-34.3% (active),16.7%,1.27% (active),16.5%,-22.4% (active),1.21% (active),5.21% (active),9.88% (active),-49.8% (active),20.6%,16.8%,24.4%,–,23.8%,-73.6% (active),-60.5% (active),-3.98% (active),–
C[C@@H]1O[C@@H](O[C@H]2CC[C@@]3(C)[C@H](CCC4[C@@H]3C(O)C[C@]3(C)[C@@H](c5ccc(=O)oc5)CC[C@]43O)C2)[C@H](O)[C@H](O)[C@H]1O (stereo not given in full),-87% (active),-83.6% (active),-90.4% (active),-91.1% (active),-58.3% (active),-97.3% (active),-97% (active),-81.7% (active),-68.7% (active),–,–,-92% (active),-95.6% (active),-55.6% (active),-76.2% (active),-88.3% (active),–,–
O=S(=O)(Cl)c1ccccc1 (tested in a mixture with another compound),89.1%,102%,101%,100%,–,85%,–,93.9%,109%,96.6%,–,93.7%,102%,–,–,–,93%,105%
CCC(CO)NC1CCCCC1 (stereo not given),68.1%,–,5.74% (active),–,90%,–,70.8%,–,61.5%,97.6%,78.9%,92.4%,102%,–,74.2%,81.6%,88%,43.2%
CN1CC2CCC(C1)C2=O,92.1%,102%,100%,105%,–,62.7%,–,102%,91.7%,98.9%,104%,103%,–,102%,97.7%,89.3%,91.3%,106%
CC1COC(=O)C1 (stereo not given),99.4%,101%,–,105%,–,90.4%,100%,–,96.1%,110%,104%,102%,96.1%,95.5%,102%,–,102%,102%
[N-]=[N+]=NC(C(=O)O)c1ccccc1 (stereo not given),87.3%,95.2%,99.1%,–,99.7%,88.9%,106%,100%,91.8%,–,100%,102%,–,103%,–,96.6%,87.4%,104%
